D1 antagonist – Antagonist of Human D 1 Dopamine Receptor: qHTS; HEK293 TREx D1 cells, calcium flux, dopamine EC80; hits give low values; activity change, negative = inhibition, % at 10 µM; actives 3.2% (n = 360,000); in the data active means activity change below about -30%; further: on the % scale 0 is the no-effect control and ±100 the full control effect
Target sequence (P21728 whole entry, looked up): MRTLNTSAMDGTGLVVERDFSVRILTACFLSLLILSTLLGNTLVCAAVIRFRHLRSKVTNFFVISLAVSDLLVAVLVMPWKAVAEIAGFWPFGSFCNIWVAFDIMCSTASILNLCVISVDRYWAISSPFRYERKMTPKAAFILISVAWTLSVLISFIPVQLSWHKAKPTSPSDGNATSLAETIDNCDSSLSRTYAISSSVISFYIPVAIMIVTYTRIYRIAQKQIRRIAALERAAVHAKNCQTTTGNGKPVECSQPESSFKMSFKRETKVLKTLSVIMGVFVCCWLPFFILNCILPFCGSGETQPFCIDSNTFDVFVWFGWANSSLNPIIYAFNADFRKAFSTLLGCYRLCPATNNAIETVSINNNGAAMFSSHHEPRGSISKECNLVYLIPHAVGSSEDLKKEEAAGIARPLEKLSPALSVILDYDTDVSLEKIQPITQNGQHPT
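Inducible Hek293 Trex D1 cells (tetracycline, overnight, 30 C). Calcium dye 30–90 min RT. Antagonist mode: EC80 dopamine added after 180 s compound read.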
D3 antag – qHTS of D3 Dopamine Receptor Antagonist: qHTS | max response, negative = inhibition, % | actives 2.5% (n = 360,000) | AID 652054, 2013 | D(3) dopamine receptor (Homo sapiens), P35462 | D3R cells, DiscoveRx beta-arrestin luminescence, antagonist mode; hits give low values; in the data active means max response below about -50%; further: on the % scale 0 is the no-effect control and ±100 the full control effect
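Cells expressing the human receptor were seeded at 1500 cells/well, incubated overnight at 37 degrees C in 5% CO2, then exposed to library compounds with dopamine controls for 90 minutes at 37 degrees C before luminescent detection.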
D3 ag – qHTS of D3 Dopamine Receptor Agonist: qHTS | D(3) dopamine receptor (Homo sapiens), P35462 | D3R DiscoveRx beta-arrestin cells, luminescence, 90 min | max activation, % | actives 0.58% (n = 410,000) | AID 652048, 2013; in the data active means max activation above about 30%; further: 0% is about no effect
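Cells at 1500/well, incubated overnight, then treated with pinned compounds (dopamine as control) for 90 min at 37 degrees C. DiscoveRx reagent added for 30 - 60 minutes at room temperature; luminescence read.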
D1 ag – Allosteric Agonists of the Human D1 Dopamine Receptor: qHTS. HEK293 T-REx D1 cells, calcium flux, agonist mode. activation, % at 2 µM. actives 1% (n = 360,000); in the data active means activation above about 30%; further: 0% is about no effect
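Inducible HEK293 T-REx D1 cells, force-coupled to calcium signalling, were plated at 4000 cells/well with tetracycline and held overnight at 30 C. After no-wash calcium dye loading, compound-evoked calcium rise over 180 s flagged agonists.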
D1 potentiator – Potentiators of Human D1 Dopamine Receptor: qHTS | HEK293 TREx D1 cells, calcium flux, dopamine EC20 potentiation | potentiation, % at 10 µM | actives 0.036% (n = 360,000); in the data active means potentiation above about 30%; further: 0% is about no effect
Starred values were filed as active, the others as inactive; ? = inconclusive; · = no result shown; ! = not active in a repeat. Sampled rows, rich in hits. Any-hit rate of the full collection: about 6%.

SMILES	D1 antagonist	D3 antag	D3 ag	D1 ag	D1 potentiator
CCOc1ccc(N=C2NC(=O)S/C2=C\c2ccc(N(C)C)cc2)cc1	1	-69*	-11	81*	-4
Fc1ccc(CNn2cnnc2SCc2ccc(F)cc2)cc1	-7	-9	41*	4	0
COc1ccccc1CNS(=O)(=O)CCNCCc1ccccc1	·	-74*	-34	·	·
COc1ccc(C(=O)Nc2ccc3c(c2)CCCN3S(=O)(=O)c2ccc(C)cc2)c(OC)c1	-8	·	7	6	1
C[C@@H]1CN([C@@H](C)CO)C(=O)CCCn2nncc2CO[C@H]1CN(C)C(=O)NC1CCCCC1	·	-3	-4	·	·
Cc1ccc2c(c1)C(=O)C(=O)N2Cc1ccc(C(F)(F)F)cc1	·	-51*	-30	·	·
O=C(NC1CSCC1OC(=O)c1ccccc1)c1ccccc1 (stereo unspecified)	-39*	8	0	3	-7
CC(C)(C)c1ccc(CN2N=Nc3ccccc3S2(=O)=O)cc1	20	-93*	3	3	-3
COc1cc(NC(=O)CC[C@H]2O[C@@H](n3cnc4c(NC(=O)c5ccccc5)ncnc43)[C@H](O)[C@@H]2O)cc(OC)c1OC	·	-52*	-10	·	·
CCOc1ccccc1C1CC(=O)NC2=C1C(=O)CCC2 (stereo unspecified)	11	-2	3	2	-4
CCc1nn(CC(=O)Nc2c(C)cc(C)cc2C)c(=O)c2cc3sccc3n12	8	·	0	0	-1
Cc1cc(C)c2c(=O)[nH]c(SCC(=O)Nc3ccc(N(C)C)cc3)nc2n1	-35*	2	5	1	13
Fc1ccc(NCc2nnc(SCc3ccccc3)o2)cc1	3	-17	-2	0	-2
Cc1ccc(-n2nc(C)c3nc(CCC(=O)Nc4cccc(F)c4)c(=O)n(C)c32)cc1	-1	·	-6	1	0
Cc1ccc(CN2C(=O)C(CC(C)C)Nc3ncnc(N4CCN(c5ccccn5)CC4)c32)cc1 (stereo unspecified)	-2	-88*	-50	3	-5
CCCCS(=O)(=O)NC(=O)C1(C)CCN1C(=O)C/C=C/c1ccccc1 (stereo unspecified)	·	0	0	·	·
CCOC(=O)c1nc(N/N=C/c2ccccc2)sc1Br	8	1	5	5	-1
CCCNC(=O)C1(C)CCN(C(=O)Cc2ccc3ccccc3c2)C1 (stereo unspecified)	·	-26	-7	·	·
CN1CCN(CCOc2ccc(-c3ccccc3)cc2)CC1	-5	-7	-18	19	-6
CC(O)CNCCCOc1cccc(C(F)(F)F)c1 (stereo unspecified)	1	-71*	-34	5	-4
O=C(COc1ccc(Cl)cc1Cl)Nc1cccc(-c2ccc(N3CCOCC3)nn2)c1	-1	-17	-13	7	6
COc1cc2[nH]c(=S)nc(NCCCOC(C)C)c2cc1OC	0	-78*	-2	1	3
CCN(CC)CCNc1cccc2sc3ccccc3c(=O)c12	·	-28	-12	·	·
O=c1oc(=O)c2ccccc2c2ccccc12	·	13	1	·	·
Cc1cc(C)cc(N(C(=O)CNC(=O)c2ccco2)C(C(=O)NC2CCCCC2)c2cccnc2)c1 (stereo unspecified)	-13	-16	-34	-1	2
SMILES	D1 antagonist	D3 antag	D3 ag	D1 ag	D1 potentiator
O=S(=O)(Nc1ccccc1O)c1cccc2cccnc12	-35*	4	5	13	-12
CCOc1ccccc1Cn1c(=O)sc2ccccc21	-2	4	-5	2	-1
CCOC(=O)C1=C(N)Oc2c(oc(CO)cc2=O)C1c1ccc(Cl)cc1 (stereo unspecified)	11	-26	-2	0	2
COc1ccc(C)cc1NC(=O)C1CCN(S(=O)(=O)c2ccc3c(c2)CCCN3C(C)=O)CC1	14	·	8	1	-4
COc1ccccc1NC(=O)CN1CCC(C(=O)c2ccc(F)cc2)CC1	-14	-70*	-6	0	-7
CCc1cc(S(=O)(=O)O)c2cc(C(C)C)cccc1-2	·	·	-18	·	·
O=C1CC(N2CCN(C/C=C/c3ccccc3)CC2)C(=O)N1Cc1cccs1 (stereo unspecified)	0	-63*	-8	3	-6
COc1ccc(/C(O)=C2\C(=O)C(=O)N(Cc3ccco3)C2c2cc(OC)ccc2OC)cc1 (stereo unspecified)	-31*	4	-4	1	1
CCOc1ccc(NC2CCCCC2NS(=O)(=O)c2ccccc2)cc1 (stereo unspecified)	-35*	2	3	-1	22
CCN(CC)c1ccc(/C=C/c2cc(-c3ccccc3)c3ccccc3n2)cc1	-57*	5	5	325*	17
Cc1noc2ncnc(N3CCN(c4cccc(Cl)c4)CC3)c12	-34*	35	6	4	1
COc1c(O)cc2c(c1O)[C@@H]1O[C@H](CO)[C@@H](O)[C@H](O)[C@H]1OC2=O	-2	9	1	7	-3
C=CC(=O)N1C/C(=C/c2ccccc2)C(=O)/C(=C\c2ccccc2)C1	·	-62*	-19	·	·
CCN(CC)c1ccc(/C=C2\SC(=O)N(C(C)C)C2=O)o1	-17	?	-15	51*	-5
COc1ccc(-c2nnc3n2N=C(C)CS3)cc1	1	-4	1	2	-10
COc1ccc(Cl)cc1Nc1nc(C)cc(=O)[nH]1	-3	-81*	-15	1	-3
O=C1c2ccc3c4c(ccc(c24)C(=O)N1c1cccc(O)c1)C(=O)N(c1cccc(O)c1)C3=O	1	-82*	-22	0	-3
CCc1c(C#N)sc(C(N)=O)c1CC	-58*	-9	-6	0	1
COc1cc(O)c(C(CCN2CCCC(C)C2)c2ccc3c(c2)OCO3)c(OC)c1 (stereo unspecified)	-17	-68*	-49	9	-6
Cc1ccc(Oc2ccc(Oc3ccc(C)cc3)nn2)cc1	1	6	5	44*	1
CCOC(=O)c1ccc(NC(=S)Nc2cccc(N)n2)cc1	-34*	1	-12	2	-4
Cc1ccccc1C(=O)NCC(=O)OC1CCCCC1=O (stereo unspecified)	27	0	-9	2	-3
CC(C)n1cc(C(=O)c2cc(Br)ccc2O)cc(C#N)c1=O	2	-67*	6	0	-1

Assay outcomes deposited in PubChem BioAssay by National Center for Advancing Translational Sciences (NCATS).
